Compounds without any hit were thinned out: in the full panel of roughly 83,000, 20% have a hit.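 Negative percent growth values reflect cell death: -40 means 40% of the cells present at the start died, and -100 means all died.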 Unmarked numbers belong to inactive results. The source made the active and inactive calls.

The test system of this assay is NCI-H522 lung. The assay can be described thus: NCI-60 one-dose screen, 48 h (100 = growth as untreated, 0 = no growth, -100 = all killed). As to conditions: 10 µM. The protocol:
Growth inhibition of the NCI-H522 human Non-Small Cell Lung tumor cell line is measured as a screen for anti-cancer activity. Cells are grown in 96 well plates and exposed to the test compound for 48 hours. Compounds are tested at a single concentration, which is 10^-5 M for most compounds. The reported endpoint is percent growth (GI% or GIPRCNT), where numbers from 0 - 100% represent growth inhibition, and numbers from -100% - 0 represent cell death. For example, a value of 40 represents 60% growth inhibition. A value of 0 means no net growth occurred over the course of the experiment. A value of -40 indicates 40% of cells at the beginning of the experiment died by the end of the experiment. A value of -100 means all cells are dead at the end of the experiment.
NCI-60 Human Tumor Cell Lines Screen was performed using the standard one-dose NCI protocol, which is described in more detail at https://dtp.cancer.gov/discovery_development/nci-60/default.htm.
Compounds with GIPRCNT values below 10 were considered active. Activity score was based on GIPRCNT using the following formula: […]
Score is 0 for GIPRCNT values of 100 or above, 50 for GIPRCNT values of 0, and 100 for GIPRCNT values of -100.
For `COc1cccc(O)c1/C=C1\SCc2cc3c(OC)cccc3[o+]c21`, the growth is 102%. Then `Cc1cc(N=C2NC(=O)S/C2=C\c2ccc(F)cc2)n[nH]1`, with -8.95% (active); and `Cn1cc(-c2cc(N)n3nc(-c4cn(C)c5ccccc45)cc3n2)c2cc(F)ccc21`, with -66.3% (active). With `COc1ccc2[nH]cc(-c3nc(N)nnc3-c3cn(C)c4ncc(Br)cc34)c2c1`, the growth was -55.1% (active). With `COc1ccc(-n2c(SCC(=O)NNS(=O)(=O)c3ccccc3)nc3ccc(Cl)cc3c2=O)cc1`, the growth is 86.5%. For `CCOc1ccc(/C=N/NC(=O)Cn2nc(Cc3ccc(OC)cc3)c3onc(C)c3c2=O)cc1` the value was 46.6%; for `O=C1NC2C=CC=CC2/C1=C1/SC(=S)N(C2CC(=O)N(c3ccc(Br)cc3)C2=O)C1=O` (stereo not given), 68.7%; for `COc1ccc(Cc2nn(CC(=O)N/N=C/c3ccc(Br)cc3)c(=O)c3c(C)noc23)cc1`, 29.2%. With `COc1ccc(C(=O)COc2ccc(NC(=O)Nc3ccccc3)cc2)cc1`, the growth is 58.2%. For `O=C(Nc1ccc(OCc2ccc(Cl)cc2)cc1)Nc1ccc(Cl)c(C(F)(F)F)c1` the value was -16.7% (active); for `CC(C)(C)c1cc(/C=C2\S/C(=N/c3ncn[nH]3)NC2=O)cc(C(C)(C)C)c1O`, -23.9% (active). As for `Cn1cc(-c2cc3nc(-c4c[nH]c5ccccc45)cc(N)n3n2)c2cc(Cl)ccc21`, the growth is -72.1% (active). As for `Cc1ccc2c(c1)C(=O)/C(=C/c1c[nH]c3ccccc13)S2`, the growth was 11.2%. Regarding `Cn1cc(-c2nnc(N)nc2-c2c[nH]c3ccc(F)cc23)c2cc(Br)cnc21`, the growth is 23.8%. Consider `COc1ccc(C2c3sc4ccc(C)cc4c3Oc3nc(N)nc(N)c32)cc1` (stereo not given), for which the growth is 57.2%.

As for `COc1ccc(C2c3sc4ccc(C)cc4c3Oc3nc[nH]c(=O)c32)cc1` (stereo not given), the growth was 42.7%. For `CCOC(=O)C1=C(N)N(c2ccc(C)cc2)C2=C(C(=O)CC(C)(C)C2)C1c1ccccc1Br` (stereo not given) the value was 67.5%.

With `O=C(CSc1nc2ccccc2c(=O)n1-c1ccc(Cl)cc1)Nc1ccc(-c2nc3ccc([N+](=O)[O-])cc3[nH]2)cc1`, the growth is 32.7%.

Take `Cc1ccc2c(c1)C(=O)/C(=C/c1ccc([N+](=O)[O-])cc1)S2`: the growth is 82.5%.

For `COc1ccc(OC)c(-n2cc(C#N)c(N)c2C(=O)c2ccc(Cl)cc2Cl)c1`, the growth was 7.18% (active). Then `O=C(CSc1nc2ccccc2c(=O)n1-c1ccc(Cl)cc1)Nc1ccc(-c2nc3ccccc3[nH]2)cc1`, with 15.9%. As for `O=C(CN1CCN(c2ncnc3c2cnn3-c2ccccc2)CC1)Nc1ccc(Br)cc1`, the growth was -80.3% (active). In the case of `Cc1ccc(-c2nc(C#N)c(S(=O)(=O)N3CCN(S(C)(=O)=O)CC3)o2)cc1`, the growth was -86.6% (active).

Regarding `COc1ccc(Cc2nn(CC(=O)N/N=C/c3ccc([N+](=O)[O-])cc3)c(=O)c3c(C)noc23)cc1`, the growth was 76.1%.

In the case of `Cn1cc(-c2nc(N)nnc2-c2c[nH]c3ccccc23)c2cc(Br)cnc21`, the growth is -36.5% (active). For `COc1ccc(NCc2cn(-c3ccc(C(=O)O)cc3)nc2-c2ccc(F)cc2)cc1C(F)(F)F` the value was 40.2%; for `Cn1cc(/C=C(/SS/C(=C/c2cn(C)c3cccc(C(=O)O)c23)C(=O)O)C(=O)O)c2c(C(=O)O)cccc21`, 92.6%. Then `CC1[C@H]2[C@H](C[C@H]3[C@@H]4CC=C5c6sc(Nc7cccc(Cl)n7)nc6CC[C@]5(C)[C@H]4CC[C@@]32C)O[C@]12CC[C@@H](C)CO2` (stereo not given in full), with 65.8%. For `COc1cccc(C(=O)CSc2nc(-c3ccc(OCc4ccccc4)c(OC)c3)c(C#N)c(=O)[nH]2)c1`, the growth is 78.9%. For `C#C[C@]1(O)CC[C@H]2[C@@H]3CC=C4c5sc(Nc6ccc(C(F)(F)F)cn6)nc5CC[C@]4(C)[C@H]3CC[C@@]21C` the value was -51.1% (active); for `COc1ccccc1-n1cc(C#N)c(N)c1C(=O)c1ccc(Cl)cc1Cl`, -55.6% (active); for `COc1ccc(C2OC[C@@]3(C)C4CC[C@]5(C)C(CC=C6C7CC(C)(C)CC[C@]7(C(=O)O)CC[C@]65C)[C@@]4(C)C[C@@H](O)[C@@H]3O2)cc1` (stereo not given in full), 57.1%.

Regarding `COc1cc(C2CC(c3ccc(Oc4ccc(Cl)cc4)cc3)=NN2c2nc(-c3ccc(Cl)cc3)c(C#N)c(N3CCOCC3)n2)cc(OC)c1OC` (stereo not given), the growth was 92.4%. For `O=C1S/C(=C\c2ccc([N+](=O)[O-])cc2)C(=O)N1CCN1CCCCC1` the value was 99.7%; for `COc1cc(C2CC(c3ccccc3)=Nc3c(N)nc(N)nc3N2)ccc1Oc1nc(NCCO)nc(N2CCOCC2)n1` (stereo not given), 97.7%; for `O=C(CC(=O)Nc1ccc(Oc2ncnc3scc(Nc4n[nH]c(=S)s4)c23)cc1)Nc1ccc(Br)cc1`, 89.6%.

`C#C[C@]1(O)CC[C@H]2[C@@H]3CC=C4c5sc(Nc6cc(C)cc(C)n6)nc5CC[C@]4(C)[C@H]3CC[C@@]21C`: the growth was -79.9% (active). With `O=C(Nc1ccc(OCC(=O)c2ccc(Cl)cc2)cc1)Nc1ccc(Cl)c(C(F)(F)F)c1`, the growth is -12.4% (active).

For the molecule `O=C(c1ccccc1)c1ccc2nc(-c3ccccc3Br)[nH]c2c1`, the growth was -74.9% (active). For `CC1(C)CC(=O)C2=C(C1)N(Cc1ccc(C(=O)O)cc1)C1=C(C(=O)CC(C)(C)C1)C2c1ccc(Cl)cc1` the value was 84.9%.
